Reference: PubChem BioAssay (NCATS)
Inconclusive results are not listed. A call without a number means that no potency is given here. The source made the active and inactive calls. Calls come from the whole dose curve; as a rule, active = well fitted curve in the direction sought with a large enough effect; inconclusive = small, poorly fitted or top-dose-only effect, or another doubt; inactive = no such curve, though single readings can be large; an effect the other way counts as inactive or inconclusive.

What was measured:
[1] = system: Zika virus NS2B-NS3 protease; assay: Primary screen GU AMC qHTS for Zika virus inhibitors (AID 1347154); note: nearly all actives have a fitted effect of over 70% in size
In short: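 Fluorogenic AMC-substrate cleavage by noncovalent NS2B-NS3 protease complex (25 nM, pH 8.0 Tris buffer with Tween 20) followed for 15 minutes at room temperature (~20% conversion). Percent inhibition from ex340/em450 signal change, fitted by 4-parameter Hill equation.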

[2] = system: Zika virus NS2B-NS3 protease (unlinked complex); assay: Primary screen GU Rhodamine qHTS for Zika virus inhibitors: Unlinked NS2B-NS3 protease assay (AID 1347159); note: nearly all actives have a fitted effect of over 60% in size
In short: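 Enzyme 25 nM in Tris-HCl pH 8.0 + 0.01% Tween 20; compounds up to 114 microM, 15 min RT dark; + Rhod110 substrate 1.5 microM; read t0 and 15 min; delta fluorescence → % inhibition → 4-parameter Hill fit.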

[3] = system: Zika virus NS2B-NS3 protease (linked construct); assay: Primary screen NINDS Rhodamine qHTS for Zika virus inhibitors (AID 1347160); note: nearly all actives have a fitted effect of over 55% in size
In short: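 Enzyme (25 nM, linked NS2B-NS3) was preincubated 15 min with compound in 10 mM Tris-HCl pH 8.0, 0.01% Tween 20. Rhodamine110 substrate (1.5 microM) was then added and fluorescence read at start and after 15 min.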

[4] = qHTS to identify inhibitors of the type 1 interferon - major histocompatibility complex class I in skeletal muscle: primary screen against the NCATS Mechanism Interrogation Plate v5.0 (MIPE) Libary (AID 1347411); note: nearly all actives have a fitted effect of over 65% in size; note: potency is the fitted concentration of half-maximal effect
In short: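 Seed engineered human myoblasts (HLA-B HiBit) in medium without dexamethasone containing 4 ng/ml IFN-beta; after 1 hr add compound titrations (top 46 uM final). Incubate 24 hrs at 37 C, lyse 10 min with HiBiT reagent, read luminescence.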

[5] = qHTS to identify inhibitors of the type 1 interferon - major histocompatibility complex class I in skeletal muscle: primary screen against the NCATS Pharmaceutical Collection (AID 1347407);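 note: luminescence of HiBiT knocked into endogenous HLA-B as interferon-induced MHC class I level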
In short: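 Cells were seeded with 4 ng/ml IFN-beta, incubated 1 h, then dosed with compounds over eight 1:5 steps up to 46 uM final. After 24 h at 37 C, HiBiT lytic reagent was added and luminescence read after 10 min lysis in the dark.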

[6] = target: Protein phosphatase 1D (Homo sapiens) (UniProt O15297); assay: RapidFire Mass Spectrometry qHTS Assay for Modulators of WT P53-Induced Phosphatase 1 (WIP1) (AID 1347424);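 note: amount of dephosphorylated VEPPL-S-QETFS peptide product formed by WIP1; series mostly up to about 63 µM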
Protein phosphatase 1D (Homo sapiens), sequence (O15297 whole entry, looked up): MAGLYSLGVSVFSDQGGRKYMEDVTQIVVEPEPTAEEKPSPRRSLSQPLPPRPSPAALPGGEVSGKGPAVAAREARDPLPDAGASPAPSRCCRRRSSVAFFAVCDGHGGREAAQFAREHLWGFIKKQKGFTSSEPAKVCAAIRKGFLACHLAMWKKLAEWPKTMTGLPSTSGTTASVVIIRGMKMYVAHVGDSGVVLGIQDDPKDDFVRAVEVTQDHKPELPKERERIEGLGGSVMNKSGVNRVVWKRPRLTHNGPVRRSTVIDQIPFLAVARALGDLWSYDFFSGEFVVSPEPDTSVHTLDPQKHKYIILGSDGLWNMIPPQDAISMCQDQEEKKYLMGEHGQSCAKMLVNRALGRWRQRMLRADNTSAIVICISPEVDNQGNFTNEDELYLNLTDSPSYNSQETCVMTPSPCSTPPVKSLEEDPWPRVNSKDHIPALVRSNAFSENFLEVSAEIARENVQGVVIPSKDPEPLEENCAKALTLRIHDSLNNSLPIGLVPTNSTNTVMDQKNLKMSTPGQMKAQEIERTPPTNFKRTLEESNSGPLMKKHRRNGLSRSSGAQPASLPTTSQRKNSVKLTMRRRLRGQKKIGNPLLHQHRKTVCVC
In short: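 RapidFire mass spectrometry measured dephosphorylated peptide after 5 min room-temperature reaction of 2 uM VEPPL-pS-QETFS with 10 nM WIP1 (50 mM Tris-HCl pH 7.5, 30 mM MgCl2, 0.1 mM EGTA, BSA), following 1 hr compound preincubation; 1 uM isotope-labelled product standard.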

Structure (SMILES)	Potency [1]	Potency [2]	Potency [3]	Potency [4]	outcome [5]	Potency [6]
CN1CCC(COc2cnc(-c3cccc(Cn4nc(-c5cccc(C#N)c5)ccc4=O)c3)nc2)CC1	inactive	inactive	inactive	inactive	–	–
CN(C)CCCNC(=O)c1ccc(-c2cc(O)c3ncccc3c2)cc1	inactive	–	inactive	inactive	–	–
O=C(Nc1ccc(OC(F)(F)F)cc1)c1sccc1NCc1ccnc2ccccc12	inactive	inactive	–	inactive	–	–
NS(=O)(=O)c1ccc(Nc2nc(OCC3CCCCC3)c3[nH]cnc3n2)cc1	inactive	–	inactive	–	–	–
CCc1cccc(CC)c1NC(=O)N1Cc2[nH]nc(NC(=O)c3ccc(N4CCN(C)CC4)cc3)c2C1	inactive	inactive	inactive	10.4 µM (active)	–	–
Cc1cc(C(C)Nc2ccccc2)c2nc(N3CCOCC3)cc(=O)n2c1 (stereo not drawn)	inactive	inactive	inactive	inactive	–	–
COc1ccnc(CS(=O)c2nc3ccc(OC(F)F)cc3[nH]2)c1OC (stereo not drawn)	inactive	–	–	inactive	inactive	inactive
O=C(CC12CC3CC(CC(C3)C1)C2)Nc1cccc2nc(NCCNCCO)ccc12	inactive	inactive	–	inactive	–	–
CCNC(=O)c1noc(-c2cc(C(C)C)c(O)cc2O)c1-c1ccc(CN2CCOCC2)cc1	inactive	inactive	–	0.0415 µM (active)	–	–
C[C@@H]1C[C@H]2[C@@H]3CCC4=CC(=O)C=C[C@]4(C)[C@@]3(F)[C@@H](O)C[C@]2(C)[C@@]1(O)C(=O)CO	inactive	–	–	inactive	inactive	inactive
COc1nccc(-c2c(-c3ccc(F)cc3)ncn2C2CCC(O)CC2)n1 (stereo not drawn)	inactive	inactive	inactive	inactive	–	–
